The source of these data is PubChem BioAssay.

Activity calls are given as the source filed them. Unless noted, the rule behind the calls is not given here.

Assay [1] can be described thus: resazurin metabolic signal in HepG2 cells – cell-based, resazurin fluorescence, 24 h, PK04 Diversity Set, profiling panel (AID 1172). Note: test concentration not given here. Conditions: HepG2 viability, higher = more signal.
A short description of assay [2]: budding yeast growth changes without added modifier – OD600, strain BY4716, 24 h, basal condition, primary screen (AID 1173). Conditions: S. cerevisiae BY4716 growth, OD600, 24 h; higher = more signal, called active from +8 up or from −8 down.
Assay [3] can be described thus: viability profiling in MM1S myeloma cells – cell-based, resazurin fluorescence, basal, 24 h, PK04 Diversity Set, profiling panel (AID 1174).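 Note: MM1S multiple myeloma cell line; test concentration not given here.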 Conditions: higher = more signal, called active from +8 up or from −8 down.
Assay [4] has as its target Dihydroorotate dehydrogenase (quinone), mitochondrial (Plasmodium falciparum (isolate 3D7)) (UniProt Q08210). Briefly: inhibition of P. falciparum DHODH – biochemical, C-terminal His tag, absorbance 600 nm, primary screen (AID 1175).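 Note: recombinant parasite enzyme with a five histidine tag at its C terminus; test concentration not given here.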 Conditions: PfDHODH enzyme, DCIP absorbance 600 nm; higher = more signal, called active from +8 up or from −8 down.
The nature of assay [5]: inhibition of PAO1 biofilm formation – strain PAO1, LB-PBS medium, absorbance 600 nm, primary screen (AID 1176). Note: test concentration not given here. The conditions noted are these: P. aeruginosa PAO1 growth/biofilm, A600, 12 h; higher = more signal.
Assay [6] is described as follows: growth modulation of vineyard yeast isolate – strain RM11-1a, OD600, basal, 24 h, primary screen (AID 1177).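 Note: cultures grown under basal conditions with no added stressor; test concentration not given here.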 Conditions: S. cerevisiae RM11-1a growth, OD600, 24 h; higher = more signal, called active from +8 up or from −8 down.
Assay [7] in a line: growth of efflux-deficient E. coli DRC39 – strain DRC39, OD650, 24 h, E. coli filamentation inducers, primary screen (AID 1178).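 Note: growth measured as culture turbidity by optical density at 650 nm; test concentration not given here.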 Conditions: E. coli DRC39 acrAB, higher = more signal, called active from +8 up or from −8 down.
The nature of assay [8]: growth of efflux-deficient E. coli DRC39 – strain DRC39, OD650, 48 h, E. coli filamentation inducers, primary screen (AID 1179).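 Note: screen aims at cell division blockers that make cells filament.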 The conditions noted are these: E. coli DRC39 delta-acrAB growth, higher = more signal, called active from +8 up or from −8 down.
A short description of assay [9]: viability profiling in RPMI8226 myeloma cells – cell-based, resazurin fluorescence, basal, 24 h, PK04 Diversity Set, profiling panel (AID 1180).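 Note: RPMI8826 multiple myeloma cell line at 5000 cells per well; test concentration not given here.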 The conditions noted are these: higher = more signal.
In assay [10] the target is E3 ubiquitin-protein ligase XIAP (Homo sapiens) (UniProt P98170). Description: small molecules binding XIAP protein – biophysical, small-molecule microarray, fluorescence 635 nm, primary screen (AID 1181).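 Note: score merges 667 nm emission and signal to noise over triplicate slides.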 Conditions: higher = more signal.
E3 ubiquitin-protein ligase XIAP (Homo sapiens), sequence (P98170 whole entry, looked up): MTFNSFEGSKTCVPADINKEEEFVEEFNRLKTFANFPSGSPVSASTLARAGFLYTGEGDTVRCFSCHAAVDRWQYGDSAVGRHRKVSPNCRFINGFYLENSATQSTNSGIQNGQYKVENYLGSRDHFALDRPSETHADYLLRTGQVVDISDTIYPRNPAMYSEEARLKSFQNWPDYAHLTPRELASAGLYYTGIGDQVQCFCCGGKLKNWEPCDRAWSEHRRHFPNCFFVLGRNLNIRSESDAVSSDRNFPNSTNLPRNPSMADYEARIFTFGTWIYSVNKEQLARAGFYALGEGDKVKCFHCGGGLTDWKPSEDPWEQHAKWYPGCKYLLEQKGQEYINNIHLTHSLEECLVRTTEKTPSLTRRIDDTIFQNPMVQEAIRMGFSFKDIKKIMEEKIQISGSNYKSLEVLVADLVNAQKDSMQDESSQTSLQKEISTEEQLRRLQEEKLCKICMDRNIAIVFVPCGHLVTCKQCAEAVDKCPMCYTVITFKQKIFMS

Dihydroorotate dehydrogenase (quinone), mitochondrial (Plasmodium falciparum (isolate 3D7)), sequence (Q08210 whole entry, looked up): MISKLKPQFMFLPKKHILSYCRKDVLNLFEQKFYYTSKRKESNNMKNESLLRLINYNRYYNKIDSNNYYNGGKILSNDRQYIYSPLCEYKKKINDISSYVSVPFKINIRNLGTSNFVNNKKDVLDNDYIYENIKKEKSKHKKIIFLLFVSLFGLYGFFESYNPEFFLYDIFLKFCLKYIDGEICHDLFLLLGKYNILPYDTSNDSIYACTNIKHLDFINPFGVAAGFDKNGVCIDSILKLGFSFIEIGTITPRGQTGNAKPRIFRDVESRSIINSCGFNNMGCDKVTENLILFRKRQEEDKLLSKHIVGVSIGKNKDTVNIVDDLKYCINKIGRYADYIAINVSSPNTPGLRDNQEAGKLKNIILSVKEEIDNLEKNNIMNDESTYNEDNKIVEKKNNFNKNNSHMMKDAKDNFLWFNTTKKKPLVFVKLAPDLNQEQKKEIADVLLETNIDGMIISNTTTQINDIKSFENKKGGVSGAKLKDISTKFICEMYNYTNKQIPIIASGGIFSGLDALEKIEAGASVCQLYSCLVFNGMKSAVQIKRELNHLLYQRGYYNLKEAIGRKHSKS

`COc1ccc(C(O)C2C=CC3C(=O)N(c4ccccc4)C(=O)C3N2Nc2ccccc2F)cc1OCc1ccccc1` (stereo not given): the z-score in assay [1] was -0.299; in assay [2], -0.737 (inactive); in assay [3], -1.66 (inactive); in assay [5], 1.11 (inactive); in [6], -0.0242 (inactive); in [7] it was -0.472 (inactive). In addition, the figures for the z-score in assay [8] and in assay [9] were 0.226 (inactive) and -1.55, respectively. The composite z-score was -0.318 (inactive) in assay [4] and 0.0158 in [10].
Turning to `CCc1oc(CC[C@@H](CO)NC(=O)NCCn2cc(C3(O)CCCCC3)nn2)c(C(=O)OC)c1C(=O)OC`, the z-score in assay [1] was -0.676; in [2], -1.16 (inactive); in [3], -0.658 (inactive); in [5], -0.109 (inactive); in [6], -0.298 (inactive); in assay [7], -0.247 (inactive). The z-score in assay [8] was -0.64 (inactive); in assay [9], -0.626. Moreover, the composite z-score in assay [4] is -0.32 (inactive); in [10], -0.0078.
Regarding `COc1ccc(COC2OC[C@]3(C)[C@H]4C5=C(CN3C(=O)OC(C)(C)C)[C@H](C)C(CO)C(CO)C5CC[C@@H]24)cc1` (stereo not given in full), the z-score was -0.987 in [1]; 0.455 (inactive) in assay [2]; -2.38 (inactive) in assay [3]; 1.03 (inactive) in assay [5]; 0.903 (inactive) in assay [6]; -0.806 (inactive) in assay [7]. Moreover, the values for the z-score in assay [8] and in assay [9] were -1.6 (inactive) and -1.19, respectively. The composite z-score in [4] is -0.124 (inactive); in assay [10] it was -0.02.
In the case of `COCCOC(=O)N1C(=O)[C@@]2(c3cc(C#CC4=CCCCC4)ccc31)[C@H](C(=O)N1CCc3cc(OC)c(OC)cc3C1)[C@H]1C(=O)O[C@H](c3ccccc3)[C@H](c3ccccc3)N1[C@@H]2c1ccc(OCCO)cc1`, the z-score in [1] was 0.149; in [2], 1.18 (inactive); in [3], 0.516 (inactive); in assay [5] it was 3.64 (inactive); in assay [6], 1.38 (inactive); in assay [7], 0.14 (inactive). Further, the z-score is -0.316 (inactive) in [8] and 0.492 in [9]. The figures for the composite z-score in assay [4] and in assay [10] were -0.352 (inactive) and -0.139, respectively.
`CC(C)C(=C=CC[C@@H](O)c1ccccc1OCCO)CCO`: the z-score in [1] is 0.61; in [2] it was -13 (active); in [3], 0.11 (inactive); in assay [5], -0.0828 (inactive); in assay [6] it was 0.413 (inactive); in assay [7] it was 0.272 (inactive). Further, the z-score is 0.123 (inactive) in assay [8] and 1.28 in assay [9]. Moreover, the composite z-score in assay [4] was -5.28 (inactive); in assay [10] it was -0.318.
Turning to `O=C1C2C=CC(C(O)C3CCCCC3)N(Nc3ccc([N+](=O)[O-])cc3)C2C(=O)N1c1ccccc1` (stereo not given), the z-score in [1] was -1.13; in [2] it was 0.581 (inactive); in assay [3], -0.772 (inactive); in [5], 0.409 (inactive); in [6], 1.09 (inactive); in assay [7] it was -0.915 (inactive). The z-score is -1.96 (inactive) in assay [8] and -0.675 in [9]. The composite z-score in assay [4] was 1.14 (inactive); in assay [10], 0.242.
For the compound `CN1C(=O)C2C=CC(C(O)Cc3ccccc3)N(Nc3ccccc3)C2C1=O` (stereo not given), the z-score in [1] was -0.355; in assay [2] it was -0.836 (inactive); in assay [3], -0.808 (inactive); in assay [5] it was 1.07 (inactive); in assay [6], 0.217 (inactive); in assay [7] it was -0.553 (inactive). Further, the z-score in [8] is -0.801 (inactive); in [9], -0.541. The figures for the composite z-score in assay [4] and in assay [10] were 0.295 (inactive) and -0.189, respectively.
As for `COc1ccc(NN2C(C(O)c3ccc([N+](=O)[O-])cc3)C=CC3C(=O)N(C4CCCCC4)C(=O)C32)cc1` (stereo not given), the z-score in assay [1] was 0.755; in assay [2] it was 0.136 (inactive); in assay [3], 0.0225 (inactive); in assay [5] it was 0.67 (inactive); in [6], 0.388 (inactive); in assay [7], -0.637 (inactive). Also, the z-score in [8] was 0.523 (inactive); in assay [9] it was 0.907. Besides, the composite z-score in assay [4] was -0.238 (inactive); in [10], 0.209.
With `COC(=O)[C@@]1(Cc2ccccc2)[C@H]2c3cc(C(=O)N4CCCC4)n(Cc4nc5ccccc5[nH]4)c3C[C@H]2CN1C(=O)c1ccccc1`, the z-score is -0.415 in [1]; 1.22 (inactive) in [2]; -1.66 (inactive) in assay [3]; 0.687 (inactive) in assay [5]; 0.759 (inactive) in [6]; -0.538 (inactive) in assay [7]. The z-score was -1.1 (inactive) in assay [8] and -1.3 in assay [9]. Moreover, the composite z-score in [4] was 0.374 (inactive); in [10] it was 0.119.
Turning to `NC(=O)[C@@H]1[C@H]2C(=O)O[C@H](c3ccccc3)[C@H](c3ccccc3)N2[C@H](c2ccc(O)cc2)[C@@]12C(=O)Nc1ccc(C#CC3(O)CCCCCC3)cc12`, the z-score in assay [1] is -0.0265; in assay [2], -1.32 (inactive); in assay [3], 0.475 (inactive); in assay [5], 0.654 (inactive); in [6], 0.591 (inactive); in assay [7] it was -0.84 (inactive). Besides, the z-score was -0.184 (inactive) in [8] and -0.49 in [9]. In addition, the composite z-score was -0.387 (inactive) in assay [4] and -0.113 in [10].
Take `C=CCN1C(=O)[C@@]2(O[C@@H](CCO)[C@H]([Si](C)(C)c3ccc(OC)cc3)[C@H]2C)c2cc(NC(=O)c3ccc(OC)cc3)ccc21`: the z-score is -2.49 in [1]; -1.77 (inactive) in assay [2]; -3.52 (inactive) in [3]; 1.53 (inactive) in [5]; 1.69 (inactive) in [6]; 1.22 (inactive) in assay [7]. The z-score in assay [8] is 0.586 (inactive); in assay [9], -4.92. In addition, the composite z-score is -1.21 (inactive) in assay [4] and -0.154 in [10].
